# Compound activity from PubChem.
# This is a sample that favours compounds with a hit; in the whole collection about 11% have one here.
# FBPA coupling cs – inhibits coupling enzyme system, counter-screen for aldolase hits; 0.67% of 290,000 active; coupling enzyme system counterscreen, AmpLite Red fluorescence; activity change, negative = inhibition, % at 58.2 µM, hits read low; AID 2472; in the data active = activity change below about -30%
#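 Activity here indicates interference with the coupling reaction, not aldolase inhibition. Compounds at 57.5 uM final met coupling enzymes for 10 min at RT; substrate and AmpLite Red detection followed, with a 525/598 nm fluorescence read after 20 min.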
# Tau fluor counter – counter-screen for tau fibril formation inhibitors; Potency, µM (doses to about 57.7 µM), inactives show at the top dose activity change, negative = decrease; 0.93% of 280,000 active; tau K18 P301L Alexa594 fluorescence, heparin fibrillization; also: potency is read from the fitted curve at half-maximal effect; nearly all actives have a fitted effect of over 55% in size
#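 Human K18 P301L tau (15 uM unlabeled plus 0.24 uM Alexa 594-labeled, final) in 100 mM sodium acetate pH 7 was mixed with compound and 20 uM heparin and incubated 6 hr at 37 C.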
# Sfp PPTase inh – inhibitors of Bacillus subtilis Sfp phosphopantetheinyl transferase. Q9F4F7. Biochemical Sfp PPTase activity, qHTS. Potency, µM, inactives show largest response in the series, negative = inhibition, hits mostly inhibitors. 3.5% of 310,000 active;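 also: the enzyme is Sfp with the accession as filed and its product quenches rhodamine fluorescence; potency is read from the fitted curve at half-maximal effect; 0% = enzyme reaction without inhibitor and -100% = no enzyme wells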
#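 Sfp 15 nM + cpd, 15 min RT; start w/ rhodamine-CoA 5 uM, BHQ-2-YbbR 12.5 uM (final); 50 mM Hepes pH 7.6, 10 mM MgCl2, 0.01% NP-40, 0.01% BSA; read 525/598 nm at 0 and 30 min.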
# G9a inh – blocks human histone lysine methyltransferase G9a | 8.8% of 350,000 active | Potency, µM (titrated, usually from 102 µM), for the others: top-dose activity, negative = inhibition, usual class: inhibitors | G9a H3K9 monomethylation, AlphaScreen, 2 h; also: potency is read from the fitted curve at half-maximal effect; nearly all actives have a fitted effect of over 75% in size
# Target sequence (Q96KQ7 913-1193 limits assumed): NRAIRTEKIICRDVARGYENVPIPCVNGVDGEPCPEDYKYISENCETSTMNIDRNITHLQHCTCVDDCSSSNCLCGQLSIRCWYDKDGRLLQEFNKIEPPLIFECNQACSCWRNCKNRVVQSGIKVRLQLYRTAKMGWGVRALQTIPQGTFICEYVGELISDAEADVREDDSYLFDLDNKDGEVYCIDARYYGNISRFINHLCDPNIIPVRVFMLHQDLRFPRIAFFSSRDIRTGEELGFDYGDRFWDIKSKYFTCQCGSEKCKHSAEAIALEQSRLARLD
#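 AlphaScreen detection with an anti-monomethyl H3K9 antibody quantified product after a 2 h room-temperature reaction containing 500 nM biotinylated H3K9 peptide, 20 µM SAM and 20 nM enzyme, which had been preincubated 15 min with compound.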
# Tau fibril FP – inhibitors of human tau fibril formation | P10636 | K18 P301L tau heparin fibrillization, Alexa594 FP, 6 h | Potency, µM (doses to about 57.7 µM), inactives show top-dose activity, negative = inhibition, usual class: inhibitors | 0.39% of 280,000 active; also: potency is read from the fitted curve at half-maximal effect; nearly all actives have a fitted effect of over 55% in size
# Target sequence (P10636 561-689 P618L limits assumed): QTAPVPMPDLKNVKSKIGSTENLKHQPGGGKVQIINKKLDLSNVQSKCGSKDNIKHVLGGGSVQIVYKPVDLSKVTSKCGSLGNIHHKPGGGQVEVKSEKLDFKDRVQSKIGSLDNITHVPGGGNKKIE
#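 FP of Alexa 594-tau after heparin (20 uM) induction. Substrate: human K18 P301L, 15 uM unlabeled, 0.24 uM labeled. Buffer 100 mM sodium acetate pH 7. 6 hr, 37 C.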
# Tau ThT inhib – inhibitors of human tau fibril formation, thioflavin T binding | P10636 | recombinant tau K18 P301L, heparin-induced fibrillization, ThT fluorescence | Potency, µM (top dose mostly 57.4 µM), without a hit: at the top dose activity, negative = inhibition, most hits filed as inhibitors | 2.1% of 270,000 active; also: potency is read from the fitted curve at half-maximal effect; nearly all actives have a fitted effect of over 55% in size
#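 Using a mix of unlabeled (15 uM) and Alexa 594-labeled (0.24 uM) tau K18 P301L, heparin-triggered fibrillization over 6 hr at 37 C was scored by ThT fluorescence.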
# The depositor's hits bear a star; ? = inconclusive; nt = no result given; [ ] = dose if it differs, or a comment. Unless noted, calls follow the shape of the dose curve; as a rule, active = well fitted curve in the direction sought with a large enough effect; inconclusive = small, poorly fitted or top-dose-only effect, or another doubt; inactive = no such curve, though single readings can be large; an effect the other way counts as inactive or inconclusive. Unless noted, % is scaled to controls: 0 for no effect and ±100 for the full control effect.
SMILES,FBPA coupling cs,Tau fluor counter,Sfp PPTase inh,G9a inh,Tau fibril FP,Tau ThT inhib
CCCc1cc(=O)[nH]c(SCc2ccccc2)n1,-2.1,14.3%,4.2%,-24.4%[12.7 µM],12.7%,13.1%
COc1cc(C2Nc3ccccc3-c3nnc(SCc4ccc(C)cc4)nc3O2)cc(OC)c1O (centres undefined),nt,-14.1%,nt,7.08µM*,-9.9%,?
Cc1sc2ncnc(N3CCCC(C)C3)c2c1C (centres undefined),4.6,4.7%,12.9%,56.2µM*,-0.4%,-0.7%
Cc1ccc(S(=O)(=O)c2c(N)n(CC3CCOC3)c3nc4ccccc4nc23)cc1 (centres undefined),-17.4,?,4.9%,-4.8%[59 µM],-4.1%,?
COc1cccc(NC(=O)Cn2cc(C(=O)c3ccc(C)cc3)c(=O)c3cc(OC)ccc32)c1,nt,-29.2%,nt,?,?,-8.3%
O=C1CCCC2=C1C(c1ccc(O)c(O)c1)Nc1ccc3ncccc3c12 (centres undefined),-14.3,?,?,1.12µM*,-10.9%,?
O=c1[nH]c(/C=C2\C=Nc3ccccc32)c(O)n1Cc1ccccc1F,-4.8,7.94µM*[quencher],-18.4%,-29.7%,0.4%,?
CC(C)c1ccc(NC(=O)Cc2c(C(=O)O)n(C)c3ccccc23)cc1,13.4,nt,-2.6%,11.0%,nt,nt
c1ccc(-c2nnc(-c3ccccn3)nc2NC2CCCCC2)cc1,1.4,-15.6%,1.0%,-3.9%,-12.6%,-15.3%
CCOC(=O)c1cc(C(=O)c2ccccc2O)cn2c(=O)c3c(C)c(C)sc3nc12,0.6,-23.9%,44.7µM*,-128.5%[59 µM],-7.7%,?
O=C(O)C(=O)/C(=C\c1cccc(Cl)c1)c1ccc2ccccc2n1,-0.9,-11.2%,-22.4%,22.4µM*,0.6%,?
Oc1ccc(/C=N/Nc2ccccc2)cc1,-7.6,?,4.1%,25.1µM*,14.6%,?
O=C1c2ccccc2C(=O)N1/N=C/c1ccc(O)c(O)c1,0.7,-11.1%,-29.9%,11.2µM*,-0.3%,?
CCOCC(=O)N1CCN(c2ccccc2OC)CC1,2.9,0.3%,11.3%,8.4%[59 µM],3.6%,-8.2%
O=C(NCCN1CCNCC1)c1ccccn1,1.4,-11.8%,?,44.7µM*,3.0%,-14.4%
C=CCn1c(N2CCN(c3ccc(OC)cc3)CC2)nc2c1c(=O)[nH]c(=O)n2C,-3.9,-9.9%,14.7%,50.1µM*,4.9%,-1.7%
CSc1nnc(NC(=O)c2ccc3c(c2)OCO3)s1,-4.8,nt,4.2%,28.2µM*,nt,nt
COc1cc(C(=O)Nc2ccc(S(=O)(=O)N(C)c3ccccc3)cc2)cc(OC)c1OC,-4.7,?,8.3%,9.6%[59 µM],?,-6.5%
Cc1ccc(-n2nc(CO)c(C(=O)NCc3ccccn3)n2)cc1C,nt,-3.7%,nt,8.7%[59 µM],-7.5%,-9.8%
O=C1CSC(=S)N1/N=C/C=C/c1ccccc1,-0.8,-11.4%,-7.6%,39.8µM*,-7.0%,?
COc1cccc(-c2[nH]nc3c2C(c2ccsc2)C(C#N)=C(N)O3)c1 (centres undefined),-12.0,-29.1%,6.0%,-2.4%[12.7 µM],2.0%,-15.7%
Cc1oc(/N=C/c2cccc3ccccc23)c(C#N)c1C,-20.4,-10.0%,0.5%,-13.2%[59 µM],-12.6%,?
Cc1ccc(CSC2=Nc3ccccc3C3=NC(CCC(=O)NC4CCCCC4)C(=O)N23)cc1 (centres undefined),nt,5.0%,nt,-6.6%[59 µM],2.3%,-3.8%
COc1cccc(-c2n[nH]c(=S)n2Cc2ccco2)c1,2.4,-11.5%,31.6µM*,3.16µM*,-3.9%,-13.4%
Cc1ccc(C(=O)NC(=S)NNC(=O)CCN2CCOCC2)cc1,-2.0,4.6%,-29.8%,8.91µM*,4.2%,-3.6%
SMILES,FBPA coupling cs,Tau fluor counter,Sfp PPTase inh,G9a inh,Tau fibril FP,Tau ThT inhib
O=C(CNC(=O)c1cccc(Cl)c1)NCC(c1cccs1)N1CCOCC1 (centres undefined),nt,nt,nt,16.6%[12.7 µM],nt,nt
O=C(CN1C(=O)c2cccc3cccc1c23)NC1CCCC1,0.2,nt,8.9%,13.4%,nt,nt
CCN(CC)S(=O)(=O)c1ccc(N2CCOCC2)c(NC(=O)CNCCc2ccccc2)c1,0.2,-22.2%,-10.9%,11.2µM*,0.3%,-15.1%
CC(=O)N1CCN(c2ccc(NCc3ccc(C)cc3)cc2)CC1,-6.9,-19.8%,39.8µM*,12.6µM*,-7.9%,?
COc1ccc(CN2CC(=O)N(c3cc(Cl)ccc3OC)C2=S)cc1OC,-0.2,nt,-17.6%,?,nt,nt
COCCn1c(=O)c(CCc2ccccc2)nc2cnc(Nc3ccccc3)nc21,4.5,nt,21.5%,10.2%[0.501 µM],nt,nt
COc1ccc(NC(=O)c2c(NCc3cccc(OC)c3)sc3c2CCC3)cc1,nt,-22.0%,nt,14.1µM*,-4.5%,?
C/C(=N\Nc1cccc2cccnc12)c1ccc(N)cc1,-8.9,?,?,?,?,25.1µM*
Cc1[nH]nc2c1C(c1ccsc1C)C(C#N)=C(N)O2 (centres undefined),-6.8,-12.9%,13.1%,79.4µM*,1.1%,?
CCCc1ccc(C2C3=C(CC(C)(C)CC3=O)NC3=C2C(=O)c2ccccc23)cc1 (centres undefined),-4.2,?,-12.1%,35.5µM*,8.9%,?
CC(NC(=O)CSc1nc(-c2ccccc2F)nc2cc(=O)[nH]n12)c1nc2ccccc2n1C (centres undefined),nt,-3.5%,nt,29.0%[59 µM],-8.4%,-14.4%
Cc1nc(N/N=C/c2ccc(O)cc2)c2cnn(-c3ccccc3)c2n1,1.8,?,3.8%,-2.3%,9.9%,?
CCn1c2ccccc2c2cc(/C=N/NC(=O)c3ccc(O)cc3)ccc21,-0.7,10µM*[quencher],7.5%,18.0%[59 µM],?,?
